# In PubChem BioAssay (Tox21):
# The source made the active and inactive calls. A call without a number means that no potency is given here. The call rests on the fitted dose curve; in most records, active means well fitted activation curve with a large enough effect in the repeat runs; inconclusive means weak or mixed curves; inactive means flat fitted curve, though single readings scatter.
# Test: A CellTox Green Cytotoxicity Assay to monitor cytotoxicity in HEK293 cells - 0 hour (AID 1224869); further: nearly all actives have a fitted effect of over 50% in size
# Conditions: CellTox Green fluorescence; series mostly up to 76.8 µM
# Source text: National Center for Advancing Translational Sciences [NCATS]
# NIH Chemical Genomics Center [NCGC]
# U.S. Environmental Protection Agency [EPA]
# National Institutes of Environmental Health Sciences [NIEHS]
# National Toxicology Program [NTP]
# Cell-based models are critical for drug discovery. Determining the natural cytotoxic effects resulting from test compounds is an essential research activity. A CellTox Green Cytotoxicity Assay to monitor cytotoxicity in real time of continues cell culture during 40 hours of the compound treatment was used to screen Tox21 10K library compounds in Hek293 cells. CellTox Green Cytotoxicity Assay is a nonlytic, homogeneous, biofluorescent method to measure cytotoxicity in cell culture after experimental manipulation. The assay system uses a proprietary asymmetric cyanine dye that is excluded from viable cells but preferentially stains the dead cell's DNA. […] Viable cells produce no appreciable increases in fluorescence. Therefore, the fluorescence signal produced by the binding interaction with dead cell DNA is proportional to cytotoxicity.
# The mixture of Hek293 cell suspension and reagents were dispensed at 600cells/6 ul/well in 1536-well tissue culture treated black solid bottom plates using a Multidrop dispenser. After the assay plates were incubated at a 37 C/5% CO2 incubator for 5 hours, 23 nL of compounds dissolved in DMSO, positive and negative controls was transferred to the assay plate by a pintool work station. The plates were incubated at 37 C for 40 hours. The fluorescence intensity were measured at 0h, 8h, 16h, 24h, 32h and 40h time points using ViewLux plate reader during compound treatment.
row,Compound,Potency
1,CCCSP(=O)(OCC)SCCC,inactive
2,COc1cccc(C(=O)CCN[C@@H](C)[C@H](O)c2ccccc2)c1,inactive
3,COc1ccc(/C(=C/C(=O)N2CCOCC2)c2ccc(Cl)cc2)cc1OC,inactive
4,O=c1c(C2CC(c3ccc(-c4ccc(Br)cc4)cc3)Cc3ccccc32)c(O)sc2ccccc12 (stereo not given),inactive
5,CC(=[OH+])/C=C(/C)[O-].CC(=[OH+])/C=C(\C)[O-].CC(=[OH+])/C=C(\C)[O-].[Fe],inactive
6,CCCCCCCCCC[N+](C)(C)CCCCCCCCCC,inactive
7,COc1cc(N)c(Cl)cc1C(=O)NC1CN2CCC1CC2 (stereo not given),inactive
8,SCc1ccco1,inactive
9,c1ccc2cc3c(cc2c1)-c1cccc2cccc-3c12,inactive
10,CCCCCCCCCCCCCCCCCCn1cc[n+](C)c1,inactive
11,ClCc1ccc(Cl)cc1Cl,inactive
12,CC(Cl)CN(C)C (stereo not given),inactive
13,CCCCCCCCCCCCCN1CC(C)OC(C)C1 (stereo not given),inactive
14,CSCCCN=C=S,inactive
15,C=CCC1=C(C)C(OC(=O)C2C(C=C(C)C)C2(C)C)CC1=O (stereo not given),inactive
16,C[C@H]1O[C@@H](O[C@H]2[C@@H](O)C[C@H](O[C@H]3[C@@H](O)C[C@H](O[C@H]4CC[C@@]5(C)[C@H](CC[C@@H]6[C@@H]5CC[C@]5(C)[C@@H](C7=CC(=O)OC7)CC[C@]65O)C4)O[C@@H]3C)O[C@@H]2C)C[C@H](O)[C@@H]1O,inactive
17,O=c1ssc(Cl)c1Cl,inactive
18,CC1(C)CC/C(=C/c2ccc(Cl)cc2)C1(O)Cn1cncn1 (stereo not given),inactive
19,CC(=O)c1ccc(-c2ccccc2)cc1,inactive
20,ClC1=C(Cl)[C@]2(Cl)[C@H]3[C@H]([C@H]4C=C[C@H]3C4)[C@@]1(Cl)C2(Cl)Cl,inactive

row,Compound,Potency
1,NNC(=O)c1ccccc1,inactive
2,[Hg+2].[I-].[I-],inactive
3,COc1cc(C=O)cc2c1[C@H](COC(N)=O)[C@]1(OC(C)=O)ON2C[C@H]2[C@@H]1N2C(C)=O,inactive
4,Fc1cccc(Cl)c1CCl,inactive
5,CCCCCCCCCCCCCCC(Br)C(=O)O (stereo not given),inactive
6,N#C/C=C/C#N,inactive
7,S=C(SSC(=S)N1CCCCC1)N1CCCCC1,inactive
8,Oc1ccc(C(=C(Cl)Cl)c2ccc(O)cc2)cc1,inactive
9,CC(=O)[O-].[Tl+],inactive
10,C=CC(=O)N(C)C,inactive
11,CC1(c2ccc(Oc3ccccc3)cc2)OC(=O)N(Nc2ccccc2)C1=O (stereo not given),inactive
12,CC(C)C1CCC(Cc2ccc(Cl)cc2)C1(O)Cn1cncn1 (stereo not given),inactive
13,Oc1ccc(C(c2ccc(O)cc2)(C(F)(F)F)C(F)(F)F)cc1,inactive
14,ClC1=C(Cl)C2(Cl)C3C(Cl)C(Cl)CC3C1(Cl)C2(Cl)Cl (stereo not given),inactive
15,[CH3][Hg][Cl],inactive
16,CC(C)CBr,inactive
17,Cc1cc(C(C)(C)c2cc(C)c(O)c(C)c2)cc(C)c1O,inactive
18,OC(c1ccc(Cl)cc1)(c1ccc(Cl)cc1)C(Cl)(Cl)Cl,inactive
19,N#CSCSC#N,inactive
20,Nc1ccc([N+](=O)[O-])cc1Cl,inactive
